{"source": "PubChem BioAssay (NCI)", "note": "Compounds without any hit were thinned out: in the full panel of roughly 83,000, 20% have a hit.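 Cells were grown in 96-well plates and exposed to the test compound at a single concentration for 48 hours; results are reported as percent growth, with values below 10 considered active.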 Activity calls are given as the source filed them.", "data": [{"test_system": "MDA-MB-468 breast", "experiment": "NCI-60 one-dose screen, 48 h (100 = growth as untreated, 0 = no growth, -100 = all killed)", "details": "10 µM unless noted", "values": [{"smiles": "c1ccc(/C(=N\\N=C(/c2ccccc2)c2cccs2)c2cccs2)cc1", "growth": "105% (inactive)"}, {"smiles": "CC(=O)OC[Si](C)(C)c1ccccc1", "growth": "95.3% (inactive)"}, {"smiles": "COc1ccc(-c2nn(-c3cccc(Cl)c3)cc2C=C(C#N)C#N)cc1", "growth": "-2.82% (active)"}, {"smiles": "Clc1ccc2sc(-c3ccccc3)nc2c1", "growth": "68.9% (inactive)"}, {"smiles": "CCOC(=O)C(C#N)Cc1ccccc1", "note": "(configuration not stated)", "growth": "115% (inactive)"}, {"smiles": "CSc1[nH]c(=O)ncc1F", "growth": "98.1% (inactive)"}, {"smiles": "O=C(CNC(=O)c1cccc2ccccc12)Nc1ccccc1Cc1ccccc1", "growth": "13.7% [5 µM] (inactive)"}, {"smiles": "CN1C=CN(Cc2ccc(-c3ccccn3)nc2)[CH-]1.CN1C=CN(Cc2ccc(-c3ccccn3)nc2)[CH-]1.[Au+3]", "growth": "-19.2% (active)"}, {"smiles": "CSc1cc(SC)ncn1", "growth": "108% (inactive)"}, {"smiles": "COc1ccc2sc(NC(=O)CCCCCCNC(=O)C(O)(O)C(F)(F)F)nc2c1", "growth": "-11.7% (active)"}, {"smiles": "Cc1ccc(/C=C2\\CN(C(=O)C(Cl)Cl)C/C(=C\\c3ccc(C)cc3)C2=O)cc1", "growth": "-65.9% (active)"}, {"smiles": "NC(=N\\N=C/c1ccc(O)cc1)/C(N)=N\\N=C/c1ccc(O)cc1", "growth": "103% (inactive)"}, {"smiles": "CC(C)CSc1nc(NN)c(C#N)c(-c2ccc(F)cc2)n1", "growth": "85.2% (inactive)"}, {"smiles": "Cn1c(=O)c2nc(/C=C/c3ccccc3)c(=O)[nH]c2n(C)c1=S", "growth": "103% (inactive)"}, {"smiles": "Cc1[nH]c(=O)[nH]c(=O)c1Br", "growth": "107% (inactive)"}, {"smiles": "Nc1cc(N)c(N)cc1N", "growth": "84.7% (inactive)"}, {"smiles": "O=C(c1ccccc1)N(C(=S)NCCc1ccc(Cl)cc1)c1ccccc1", "growth": "30.3% (inactive)"}, {"smiles": "CS(=O)(=O)Nc1cc(-c2ccc3ncnc(Nc4c(Cl)ccc5c4OCO5)c3c2)cnc1Cl", "growth": "-74.3% (active)"}, {"smiles": "NC1CCN(c2nc(Nc3cccc(C(F)(F)F)c3)c3c(=O)[nH]ccc3n2)CC1", "growth": "-77.2% (active)"}, {"smiles": "COc1cc(/C=C/CO)cc(OC)c1O[C@@H]1O[C@H](CO)[C@@H](O)[C@H](O)[C@H]1O", "growth": "91.9% (inactive)"}, {"smiles": "CN1CCN(C(=O)C(C)(C)c2ccc(C(=O)Nc3cn4cc(-c5ccncc5)ccc4n3)cc2)CC1", "growth": "-16.2% (active)"}, {"smiles": "C[n+]1c2ccccc2nc2c(N)cc(N)cc21", "growth": "-5.14% (active)"}, {"smiles": "COC1(OC)C2(Cl)C=C(c3ccccc3)C1(Cl)C(Cl)=C2Cl", "note": "(configuration not stated)", "growth": "108% (inactive)"}, {"smiles": "CCOC(=O)c1c(Nc2ccccc2)nn2c(-c3ccco3)c(C#N)cnc12", "growth": "89.4% (inactive)"}, {"smiles": "CC[C@@H]1O[C@H](O[C@@H](c2cnc[nH]2)[C@H](NC(=O)c2nc([C@H](CC(N)=O)NC[C@@H](N)C(N)=O)nc(N)c2C)C(=O)N[C@H](C)[C@H](O)[C@H](C)C(=O)N[C@@H](C(=O)NCCc2nc(-c3nc(C(=O)NCCCCN=C(N)N)cs3)cs2)[C@@H](C)O)[C@H](O[C@@H]2O[C@H](CO)[C@H](O)[C@H](OC(N)=O)[C@@H]2O)[C@H](C)[C@@H]1C", "growth": "57% (inactive)"}, {"smiles": "CCOC(=O)c1c[nH]c2cc(OCC3CC3)c(OCC3CC3)cc2c1=O", "growth": "107% (inactive)"}, {"smiles": "CC(=O)c1c(C)nc(-c2cc(C)cc(Cl)c2)nc1-c1cccc(Oc2ccccc2)c1", "growth": "60.8% (inactive)"}]}]}
